Compounds without any hit were thinned out: in the full panel of roughly 83,000, 20% have a hit.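 Method: cells in 96-well plates; compound added at one concentration; 48 h incubation; percent growth measured; values under 10 scored active.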 A number with no mark means an inactive call. Active and inactive are the calls of the source.
Experiments:
Assay in all cases: NCI-60 one-dose screen, 48 h (100 = growth as untreated, 0 = no growth, -100 = all killed)
Settings in all cases: 10 µM unless noted
SK-MEL-2 melanoma = tested on: SK-MEL-2 melanoma
EKVX NSCLC = tested on: EKVX NSCLC
SN12C renal = tested on: SN12C renal
UO-31 renal = tested on: UO-31 renal
TK-10 renal = tested on: TK-10 renal
ACHN renal = tested on: ACHN renal
CAKI-1 renal = tested on: CAKI-1 renal
A498 renal = tested on: A498 renal
CCRF-CEM leukemia = tested on: CCRF-CEM leukemia
MOLT-4 leukemia = tested on: MOLT-4 leukemia
SR leukemia = tested on: SR leukemia
RPMI-8226 leukemia = tested on: RPMI-8226 leukemia
OVCAR-8 ovarian = tested on: OVCAR-8 ovarian
OVCAR-5 ovarian = tested on: OVCAR-5 ovarian
OVCAR-4 ovarian = tested on: OVCAR-4 ovarian
SK-OV-3 ovarian = tested on: SK-OV-3 ovarian
IGROV1 ovarian = tested on: IGROV1 ovarian
OVCAR-3 ovarian = tested on: OVCAR-3 ovarian
HS 578T breast = tested on: HS 578T breast
NCI/ADR-RES ovarian = tested on: NCI/ADR-RES ovarian

SMILES | growth (SK-MEL-2 melanoma) | growth (EKVX NSCLC) | growth (SN12C renal) | growth (UO-31 renal) | growth (TK-10 renal) | growth (ACHN renal) | growth (CAKI-1 renal) | growth (A498 renal) | growth (CCRF-CEM leukemia) | growth (MOLT-4 leukemia) | growth (SR leukemia) | growth (RPMI-8226 leukemia) | growth (OVCAR-8 ovarian) | growth (OVCAR-5 ovarian) | growth (OVCAR-4 ovarian) | growth (SK-OV-3 ovarian) | growth (IGROV1 ovarian) | growth (OVCAR-3 ovarian) | growth (HS 578T breast) | growth (NCI/ADR-RES ovarian)
Cc1ccc(-c2c(Br)c(OC(=O)CO[C@@H]3C[C@H](C)CC[C@H]3C(C)C)c(-c3ccc(C)cc3C)c(Br)c2OC(=O)CO[C@H]2C[C@@H](C)CC[C@@H]2C(C)C)c(C)c1 | 90.2% | 101% | 98.9% | 87% | 92.8% | 104% | 97% | 96.1% | 90% | 97.6% | 104% | 94.3% | 89.6% | 102% | 106% | 94.9% | 108% | 110% | 98.9% | 101%
CC(=O)Nc1ccc(C(=O)Nc2cc(-c3ccccc3)ccc2N)cc1 | 73.8% | 71.4% | 84.2% | 48.7% | 59.5% | 54.8% | 47.5% | 83.9% | 80.1% | 64.8% | 39.4% | 83.6% | 54.9% | 60.5% | 76.7% | 67.9% | 94% | 75.2% | 92% | 42.9%
C#CCn1cc(C=C2C(=O)NC(=S)NC2=O)c2cc(Cl)ccc21 | 89.1% | 67.2% | -34.9% (active) | -73.4% (active) | 16.1% | -25.2% (active) | 9.84% (active) | -1.83% (active) | 0.645% (active) | 5.59% (active) | 4.92% (active) | -14.9% (active) | 12.1% | 56.9% | 56.1% | 81.7% | -40.6% (active) | -36.4% (active) | -0.874% (active) | 19.5%
COc1ccc(-c2nc(N/N=C/c3ccco3)nc(N3CCOCC3)c2C#N)cc1 | 91.4% | 82.3% | 80.2% | 28.7% | 89.8% | 78.3% | 59% | 6.67% (active) | 74.2% | 62.2% | 60.2% | 64% | 88.6% | 89.6% | 78% | 64.6% | 37.3% | 70.2% | 80.6% | 86.4%
Clc1ccc(N2N=C(c3cccc(Nc4ccncc4)c3)CC2c2ccc(Br)cc2)cc1 (stereo not given) | 94.7% | 77.9% | 54.3% | 43.2% | 62.3% | 2.34% (active) | 27.3% | 71.6% | 3.27% (active) | -0.295% (active) | 1.87% (active) | -2.67% (active) | -18.7% (active) | 77.8% | 0.0501% (active) | 85.7% | 3.01% (active) | 37.7% | 60.5% | 39.6%
COC(=O)Nc1nc2ccc(C(=O)c3cccc(I)c3)cc2[nH]1 | 12.1% | 29.9% | 23.3% | 28.8% | 42.4% | 17.5% | 5.37% (active) | -15.3% (active) | 5.32% (active) | 19.1% | -3.68% (active) | 7.16% (active) | 6.51% (active) | 28.6% | 28.3% | 30.3% | 14.9% | -5.1% (active) | 13.6% | -0.725% (active)
Cc1c2c(cc[n+]1Cc1ccc(F)cc1)c1ccc(OCc3cccc(F)c3)cc1n2Cc1cccc(F)c1 | -81.3% (active) | -23.5% (active) | -90.5% (active) | 53.9% | -27.8% (active) | 32.2% | 60.2% | -1.04% (active) | -54.2% (active) | -62.4% (active) | -48.7% (active) | -33% (active) | -81.6% (active) | 4.86% (active) | -80.8% (active) | 2.43% (active) | -67.4% (active) | -98.5% (active) | -40.9% (active) | 85%
COc1ccc(C(=O)/C=C/c2cn(Cc3ccc(Cl)cc3)c3ccccc23)cc1 | 74.6% | 89% | 69.4% | 53.7% | 27.4% | 62.1% | 2.08% (active) | -6.05% (active) | 41.1% | 39.8% | 20.1% | 70.7% | 71% | 13.4% | 76.3% | 57.4% | 23.7% | 57.6% | 60% | 38.4%
CC1(C)CN(c2cnc(C(=O)Nc3cc(F)cc4cccnc34)cn2)CCN1 | 99.8% | 73% | 72.1% | 40.9% | 79.3% | 31.3% | 62.4% | 74.3% | 44.5% | 38.5% | 7.28% (active) | 75.6% | 96.5% | 86.1% | 15% | 79.5% | 36.2% | 10.6% | 71.6% | 90.9%
O=C1NC(=O)C(=Cc2cn(Cc3ccccn3)c3ccccc23)C(=O)N1 | 102% | 98% | 102% | 75.5% | 59.8% | 104% | 13.9% | -90.4% (active) | 95.8% | 100% | 93% | 96.1% | 101% | -50.9% (active) | 93.4% | 89.8% | 31.6% | 102% | 94.7% | 100%
CC(=O)Nc1ccc(S(=O)(=O)NC2CCCCC2)cc1 | 108% | 95.2% | 91% | 85.2% | 90.2% | 91.7% | 98.5% | 64.3% | 96.3% | 101% | 99% | 94.3% | 101% | 93.9% | 113% | 97.3% | 103% | 110% | 92.7% | 99.7%
COc1cc(NCC(O)CN(CC(C)C)CC(C)C)c2nc(C)ccc2c1 (stereo not given) | 99% | 79.8% | 92.3% | 66.9% | 105% | 89.4% | 74.1% | 86.2% | 115% | 78% | 102% | 99.4% | 87.2% | 122% | 40.2% | 75.2% | 86.9% | 53.2% | 85.1% | 92%
CCCCCCCCCCCCCCCC(=O)OC[C@@]1(O)C[C@@]23CC[C@@H]4C(C)(C)[C@H](O)CC[C@@]4(C)[C@@H]2CC[C@H]1C3 | 104% | 100% | 96% | 92.4% | 101% | 108% | 94.2% | 105% | 100% | 101% | 98.2% | 102% | 108% | 106% | 113% | 97.1% | 117% | 107% | 100% | 106%
O=S(=O)(NCCCNc1nccc(-c2c(-c3ccc(F)c(O)c3)nc3sccn23)n1)c1ccc(F)cc1 | -29.9% (active) | 30.6% | 4.8% (active) | -1.81% (active) | 27.6% | 6.06% (active) | 8.16% (active) | -10.9% (active) | -13.2% (active) | -3.88% (active) | -7.44% (active) | -47.7% (active) | -11.9% (active) | 24.4% | 3.86% (active) | 17.9% | 0.863% (active) | 20.8% | 3.15% (active) | 48.2%
C#Cc1cccc(NC(=O)Nc2cccc(N=C=S)c2)c1 | 109% [8.25 µM] | 99.7% [8.25 µM] | 97.6% [8.25 µM] | 87.7% [8.25 µM] | 119% [8.25 µM] | 103% [8.25 µM] | 94.7% [8.25 µM] | 85% [8.25 µM] | 96.1% [8.25 µM] | 97.8% [8.25 µM] | 88.9% [8.25 µM] | 99.3% [8.25 µM] | 98.6% [8.25 µM] | 102% [8.25 µM] | 99.6% [8.25 µM] | 120% [8.25 µM] | 98.4% [8.25 µM] | 115% [8.25 µM] | 95.6% [8.25 µM] | 106% [8.25 µM]
